From PubChem BioAssay AID2314 (National Center for Advancing Translational Sciences (NCATS), 2010)
Where “and” joins values, the source holds several entries; their conditions need not be identical. Identical values can stand only once. Hit rate of the full screen: of about 300,000 compounds, about 37,000 (12%) were called active. Many of the other results were omitted from the sample, so actives are more common in it than they were. Values without a mark were called inactive. Rule as the data show it: active = max response mostly above about 13% (no sharp cut-off); inactive = mostly below about 14%.

Experiment: Cycloheximide Counterscreen for Small Molecule Inhibitors of Shiga Toxin; also: read at 38.3 µM for the half of the compounds with a filed dose; 0% is about no effect
Settings: cell reporter, cycloheximide protein synthesis inhibition counterscreen; hits give high values
`CCc1ccc(NC(=O)C(=O)N/N=C(\C)CC(=O)NCCOC)cc1` showed a max response of 20.1%. `O=C1N=C(N2CCOCC2)CS1` gave a max response of 11.5%. `CC(C)n1c(O)c(N=Nc2ccccn2)c2ccccc21` showed a max response of 4.74%. Work on `COc1ccc(C2(C)NC(=O)N(CC(=O)c3ccc4c(c3)OCO4)C2=O)cc1` (stereo not given) yielded a max response of 1.46%. In the case of `N#CCSc1nc2ccc(N3CCOCC3)cc2c(=O)n1CCc1ccccc1`, the max response is reported as 10.2%. `COc1ccc(Cn2c(=S)[nH]c3cc(C(=O)N4CCCCC4)ccc3c2=O)cc1` gave a max response of -3.34%. With `Cc1ccc(F)cc1NC(=O)c1cccc(N(C)C)c1` the max response was 28.9% (active). Work on `COCCNC(=O)CSc1nc2sccc2c(=O)n1-c1ccccc1` yielded a max response of -7.71%. In the case of `O=C(Nc1nnc(C2CC2)s1)c1ccccn1`, the max response is reported as 34.9% (active). In the case of `COc1cc(S(=O)(=O)Nc2ncn[nH]2)ccc1Cl`, the max response is reported as -1.79%. With `C/C(=N\Nc1cccc(C(=O)O)c1)c1ccc2c(c1)Nc1ccccc1S2` the max response was 31.5% (active). For `Cc1cccc(NC(=O)c2ccc([N+](=O)[O-])o2)c1`, the max response was 29.4% (active). Work on `COc1ccccc1-c1nnc(SCC(=O)Nc2cc(C)on2)o1` yielded a max response of 2.69%. `Cc1ccccc1N1CCN(CC(=O)NCc2ccc(Cl)cc2)CC1` showed a max response of -1.19%. For `C=CCNC(=O)c1cc2nc(C3CC3)cc(C(F)F)n2n1`, the max response was 11.1%. With `Cc1ccc(-n2ncc3c(Nc4cccc(C(=O)O)c4)ncnc32)cc1` the max response was 45.3% (active). `CC(=O)c1ccc(OCC(O)CN2CCN(S(=O)(=O)c3cccc(Br)c3)CC2)cc1` (stereo not given) gave a max response of -0.615%. `COc1ccc(-c2nc3ccccc3c(=O)n2CCc2ccc(O)cc2)cc1` gave a max response of 17.7%. `COCCNC(=O)/C(C#N)=C/c1nc(N(C)C)n(-c2ccc(F)cc2)c1Cl` showed a max response of 6.45%. In the case of `COC(=O)c1ccc(COc2ccc(C#N)cc2)o1`, the max response is reported as 0.875%. `C/C=C(/C)C(=O)O[C@@H]1c2cc3c(c4c2[C@@]2(CO4)C(=O)C(OC)=C(OC)C=C2C[C@@H](C)[C@H]1C)OCO3` showed a max response of -1.03%. For `COc1ccc(NC(=O)c2cn(CCC#N)nc2-c2ccc([N+](=O)[O-])cc2)cc1`, the max response was -3.78%. Compound `CCCCN(CC)C(=O)C1CCCN(S(=O)(=O)c2cccc3nsnc23)C1` (stereo not given) has a max response of -3.7%. For `COc1cc(SC)ccc1C(=O)NCCOc1ccccc1Cl`, the max response was 57.7% (active). For `Cc1ccc(NC(=O)Cn2nnc(C(=O)NCc3ccco3)c2N)c(C)c1`, the max response was 9.89%. With `O=C(COC(=O)CCc1nc2ccccc2c(=O)[nH]1)Nc1ccc(N2CCOCC2)cc1` the max response was 2.13%. For `CCOC(=O)C(=CNNc1ccsc1C(=O)OC)C(=O)OCC`, the max response was 12.1%. `Fc1cccc(Cl)c1COc1ccc(-c2nnco2)cc1` gave a max response of 24.9%. Work on `CCc1ccc(NC(=O)CN2C(=O)COc3ccc(S(=O)(=O)N4CCCC4)cc32)cc1` yielded a max response of -7.9%. `CN(C(=O)c1ccno1)c1nnc(-c2cccnc2)s1` showed a max response of 7.05%. In the case of `CCOC(=O)CNc1nc2ccccc2n2c(C)nnc12`, the max response is reported as 7.6%. In the case of `CC(Oc1cccc(NC(=O)c2cccs2)c1)C(=O)c1ccccc1` (stereo not given), the max response is reported as 19.5% (active). `Cc1cc(NC(=O)CCC(=O)N(CC(=O)NC2CCCC2)c2ccc(F)cc2)no1` gave a max response of -7.13%. `COC(=O)c1ccccc1NC(=O)Cc1ccccc1OC` gave a max response of -2.67%. In the case of `Cn1c(=O)c2ccccc2n(CC(=O)Nc2ccc3c(c2)OCCO3)c1=O`, the max response is reported as -8.73%. For `CCN1C(=S)N[C@@H](CCc2ccccc2)[C@H](C(=O)OC)[C@H]1C`, the max response was -1.59% and -1.62%. With `O=C(c1nnc(-c2ccc(Cl)cc2)o1)C1CCCC1` the max response was 15.5% (active). For `Cc1cc(C)cc(Oc2c(C(F)(F)F)oc3cc(OCC(=O)O)ccc3c2=O)c1`, the max response was -1.36%. For `COc1ccc(NS(=O)(=O)c2ccc(N3CCN(CCO)CC3)c([N+](=O)[O-])c2)cc1`, the max response was 1.31%. Work on `COc1cccc(OC)c1C(=O)N1CCN(Cc2cccnc2)CC1` yielded a max response of -3.44%. In the case of `CCCCC(=O)N/N=C(\C)CC(=O)Nc1cc(Cl)ccc1OC`, the max response is reported as -1.06%. Compound `CC(=O)c1ccc(S(=O)(=O)N2CCN(C(=O)/C=C/c3ccc4ccccc4n3)CC2)cc1` has a max response of -1.24%. With `Cn1c(=N)n(CC(O)c2cccs2)c2ccccc21` (stereo not given) the max response was -3.56%. In the case of `O=C(c1ccco1)N1CCN(C(=S)Nc2cc(F)cc(F)c2)CC1`, the max response is reported as -0.627%. `CC(=O)N1CCN(C(=O)C2(NC(=O)Nc3ccc(C)cc3)CCCCC2)CC1` showed a max response of 6.9%. With `COc1cc(/C=N/NC(=O)c2ccc(N3CCCC3=O)cc2)ccc1O` the max response was 36% (active). `O=C(CSc1nnc(Nc2ccccc2)s1)Nc1cccnc1Cl` gave a max response of 2.36%. With `CCCOc1ccc(C(=O)C(CCC(CNCC)C(=O)c2ccc(OCCC)cc2)CNCC)cc1` (stereo not given) the max response was -10%. With `CC1CN(C(=S)SCC(=O)c2ccccc2)CC(C)O1` (stereo not given) the max response was 34.8% (active). In the case of `CCN1CCC(=NNC(=O)c2ccc(C)c([N+](=O)[O-])c2)CC1`, the max response is reported as -3.08%. `O=C(Nc1cc(C(F)(F)F)ccc1Cl)c1cc2nc3c(c(C(F)(F)F)n2n1)CCCC3` gave a max response of -1.76%. Compound `COc1ccc([N+](=O)[O-])cc1N(CC(O)CN(CC(C)C)CC(C)C)S(=O)(=O)c1ccc(C)cc1` (stereo not given) has a max response of 9.04%. Work on `O=C(CCN1C(=O)[C@@H]2Cc3ccccc3CN2C1=O)NCc1ccccc1` yielded a max response of -3.78%. In the case of `O=C1C=C(c2ccc(Cl)cc2)C(=O)N1Nc1ccccc1`, the max response is reported as -6.32%. Compound `O=C(CN1CCN(C(=O)C2CCCO2)CC1)Nc1c(Cl)cccc1Cl` (stereo not given) has a max response of -1.69%. In the case of `Nc1cccc2c1C(=O)N(Cc1nnc(-c3ccccc3Br)o1)C2=O`, the max response is reported as 12.5%. For `COC(=O)CCNc1ccc2c(c1)OCCO2`, the max response was 48.2% (active). Compound `COc1ccc(N2CCN(C(=O)Cn3cnc4sc(C)c(S(=O)(=O)N5CCOCC5)c4c3=O)CC2)cc1` has a max response of -2.13%. Compound `COc1ccc(C2CC(O)(c3ccccc3)Oc3cc(C)cc(C)c32)cc1` (stereo not given) has a max response of 15.7%. In the case of `O=C(NC(=S)Nc1ccccc1N1CCCCC1)c1ccc(F)cc1`, the max response is reported as 4.5%. With `O=C(Nc1c2c(nn1-c1ccccc1)CS(=O)(=O)C2)C1CCCC1` the max response was -1.45%. Work on `CC(=O)Nc1c2c(nn1-c1cccc(C)c1)CSC2` yielded a max response of 8.26%. Compound `CCC(=O)Nc1ccc(C(=O)Nc2ccc3c(c2)C(=O)N(CC2CCCO2)C3=O)cc1` (stereo not given) has a max response of -2.89%. For `O=C(NC(=O)N1CCOCC1)c1ccccc1`, the max response was 4.39%. With `COc1ccc(N2CCN(C(=O)c3cn(C)c4ccc(S(=O)(=O)N5CCOCC5)cc4c3=O)CC2)cc1` the max response was 0.725%. Compound `O=C(COc1ccccc1)Nc1ccc(N2CCN(C(=O)c3cccs3)CC2)cc1` has a max response of -1.71%. Work on `CN1C2C=C(N(C(=O)c3ccc(Cl)cc3)c3ccccc3)CC1CC2` (stereo not given) yielded a max response of -2.76%. For `O=C(CN1CCN(C(=S)NC2CCCC2)CC1)Nc1ccc(Oc2ccccc2)cc1`, the max response was -0.686%. In the case of `O=C1CSC(c2ccccc2)N1c1nc(-c2ccc(Cl)cc2Cl)cs1` (stereo not given), the max response is reported as -1.24%. In the case of `COc1ccccc1C(=O)Nc1ccnn1C1CCN(Cc2cnn(C)c2)CC1`, the max response is reported as 0.446%. Work on `CCC1(C)Cc2c(sc3nc(SC)nc(N)c23)CO1` (stereo not given) yielded a max response of 8.94%. With `COc1ccc(COC(=O)c2ccc(Cl)c(S(=O)(=O)N3CCOCC3)c2)cc1F` the max response was 6.51%. `COc1ccc(NS(=O)(=O)c2ccc(N3CCOCC3)c(NC(=O)c3ccccc3Br)c2)cc1` gave a max response of -1.16%. For `CS/C(=C\C(=O)c1ccco1)Nc1ccccc1Cl`, the max response was 38.1% (active). With `CCN(CC(=O)Nc1ccc2c(c1)OCCO2)Cc1cc(=O)oc2cc(C)c(C)cc12` the max response was 11.2% (active). Compound `Cc1[nH]n(C(N)=S)c(=O)c1N=Nc1ccc(Cl)cc1Cl` has a max response of 12.2%. For `COc1ccc(C2=NN(c3nc4ccccc4s3)C(=O)C2)cc1`, the max response was 25.8% (active). `N#C/C=C/N1CCN(Cc2ccc3c(c2)OCO3)CC1` showed a max response of -4.02%. `Cc1ccc(NC(=O)Cn2cccc2C2=NC(c3ccccc3)CO2)c(C)c1` (stereo not given) showed a max response of -4.36%. In the case of `Cc1ccc(OC(=O)c2c(C)nn(-c3ccccc3)c2C)cc1`, the max response is reported as 47.6% (active). Work on `O=C(c1ccc(Br)o1)N(c1ccccn1)C1CCCCC1` yielded a max response of 0.638%. Work on `COc1ccccc1-n1cnc2cc(C(=O)NCC3CCCO3)ccc21` (stereo not given) yielded a max response of -2.15%. With `CC1=C(C(=O)OCC2CCCCC2)C(c2ccc(F)cc2)NC(=O)N1` (stereo not given) the max response was -1.88%. With `Cc1cc(Br)ccc1NC(=O)c1cnc(N2CCN(c3ccccn3)CC2)c2ccccc12` the max response was -4.22%. Work on `Cc1ccccc1N1CC(c2nc3ccccc3[nH]2)CC1=O` (stereo not given) yielded a max response of -2.15%. Compound `O=C(CCS(=O)(=O)Cc1ccccc1)Nc1ccc2c(c1)OCCO2` has a max response of -1.91%. In the case of `COc1cc(OC)cc(C(=O)NC2CCN(C(=O)N3c4ccccc4Sc4ccccc43)CC2)c1`, the max response is reported as 9.65%. Work on `Cc1cccc(NC(=S)Nc2ccc3cn[nH]c3c2)c1` yielded a max response of 7.4%. `N#CC(C#N)=CN=c1ccn(Cc2ccc(Cl)cc2Cl)cc1` gave a max response of -0.809%. `FC(F)(F)C1CCCN(c2nsc3ccccc23)C1` (stereo not given) gave a max response of -4.78%. Work on `COC(=O)Cn1nc(-c2ccccc2)c2cc(Cl)ccc21` yielded a max response of -2.04%. Work on `Cc1nc2nc[nH]n2c(=O)c1C/C=C/c1ccccc1` yielded a max response of 10.1%. `CN(Cc1nc2ccccc2s1)C(=O)c1ccc(F)cc1` showed a max response of 14.2%. `Cc1ccc(C(=O)Nc2ccc(NC(=O)c3cccs3)cc2)c(C)c1` gave a max response of 3.31%. For `Cn1cc([N+](=O)[O-])c(C(=O)Nc2ccc3c(c2)OCCO3)n1`, the max response was 26.5% (active).
